Data taken from PubChem BioAssay AID1347048 (National Center for Advancing Translational Sciences (NCATS), 2019).
Hit rate of the full screen: of about 76,000 compounds, about 1,200 (1.6%) were called active. Not shown: some 4% with an inconclusive outcome. Calls come from the whole dose curve. Many of the other results were omitted from the sample, so actives are more common in it than they were.

Target: Atrial natriuretic peptide receptor 1 (Homo sapiens) (UniProt P16066)
Experiment: Natriuretic polypeptide receptor (hNpr1) antagonism - Primary qHTS; note: nearly all actives have a fitted effect of over 60% in size
Conditions: HEK293 hNpr1 GloSensor cGMP, ANP-stimulated luminescence; series mostly up to 46.3 µM
Source text: Pruritus or itch, is an irritating skin sensation that creates a need to scratch, and ranges from mildly unpleasant and passing to acute and persistent sensations. […] Conventional treatments include topical anti-inflammatory agents, anti-histamines, and emollients, which are aimed at managing the itchy sensation and not the underlying disease. The treatment of pruritus remains a diagnostic and therapeutic challenge. Neurotransmission in the spinal cord from primary pruriceptors to second order neurons is a necessary step that eventually results in the sensation of itch. At this synapse, primary pruriceptors use the neuropeptide natriuretic polypeptide B (NppB) to activate its cognate receptor Natriuretic polypeptide receptor 1 (Npr1) on second order neurons. Inhibition of this step is a new potential strategy to inhibit acute and chronic itch. In order to identify small molecular compounds that can inhibit the Npr1 receptor we developed a high-throughput assay to probe inhibition of the receptor guanylate cyclase Npr1. The assay was designed taking advantage of Promega's GloSensor[TM] technology (Fan, F. et al. 2008). It involves the expression of a cyclic guanosine monophosphate (cGMP) biosensor, comprised of a firefly luciferase variant that was coupled to the cGMP binding domain of human phosphodiesterase 5A, and loading of cells with a cell-permeable luciferase substrate to monitor cGMP production by Npr1 in real time in live cells. In detail, we generated human embryonic kidney 293 cells stably expressing the human Npr1 and the cGMP GloSensor[TM] pGS-40F. Stimulating these cells with the Npr1 agonists human NppA or NppB, luciferase-induced light production could be detected in a dose-dependent manner. We also generated HEK293 cells stably expressing human Npr2 and pGS-40F and cells only expressing pGS-40F to conduct secondary counter screens. In these cells, NppC or sodium nitroprusside were used to stimulate Npr2 or soluble guanylate cyclase which is endogenously expressed in HEK293 cells, respectively. REFERENCE F. Fan, B. F. Binkowski, B. L. Butler, P. F. Stecha, M. K. Lewis, K. V. Wood, Novel genetically encoded biosensors using firefly luciferase. ACS Chem. Biol., 2008, 3: 346-351 .
PROTOCOL TABLES (as described by Inglese J, Shamu CE and Guy RK. 2007) SEQUENCE No. (e.g., 1, 2, 3, etc.); […] (e.g., Cells, Incubation, Reagent, etc.); VALUE and DESCRIPTION. GLOSENSOR PROTOCOL 1. Cells. Seed 1500 HEK293 cGMP-sensor cells expressing hNpr1 per well in 4uL into Greiner 1536-well white/solid bottom high base, tissue culture-treated plates. 2. Incubation. Incubate plated cells at 37C in 5% CO2, 95% RH overnight. 3. Reagent. Add 1uL per well GloSensor reagent from Promega (2% final concentration) or CO2 independent media vehicle control to respective columns of Greiner 1536-well plates. 4. Incubation. Incubate plated cells at room temperature for 2 h, protect from light. 5. Compounds. Library compounds and A-71915 control added at 23 nL per well, transferred by Pin Tool. 6. Incubation. Incubate plated cells for 30 min. at room temperature, protect from light. 7. Detector. GloSensor baseline pre-read luminescence measured using CCD-based camera (Viewlux). 8. Compound. Add 1uL of hNppA peptide to 0.1 nM final concentration to stimulate hNpr1 or CO2 independent media as vehicle control. 9. Incubation. Incubate treated cells at room temperature for 20 min., protect from light. 10. Detector. GloSensor post-hNppA luminescence measured using CCD-based camera (Viewlux). NOTES (numbers refer to Sequence numbers above) 1. HEK293 cells expressing hNpr1 and GIP/pGS-40F grown to 85-95% confluence (48-72 h) in T175 culture flasks (CO2 independent media supplemented with 10% FBS, 1% Pen/Strep antibiotics and 1 ug/mL puromycin). Trypsinize and harvest cells from T175 culture flasks and filter through 40 um cell strainer. Cells counted with Invitrogen Countess (30,000,000 - 50,000,000 cells/flask). […]
Potency is the fitted concentration of half-maximal effect.

Atrial natriuretic peptide receptor 1 (Homo sapiens), sequence (P16066 whole entry, looked up): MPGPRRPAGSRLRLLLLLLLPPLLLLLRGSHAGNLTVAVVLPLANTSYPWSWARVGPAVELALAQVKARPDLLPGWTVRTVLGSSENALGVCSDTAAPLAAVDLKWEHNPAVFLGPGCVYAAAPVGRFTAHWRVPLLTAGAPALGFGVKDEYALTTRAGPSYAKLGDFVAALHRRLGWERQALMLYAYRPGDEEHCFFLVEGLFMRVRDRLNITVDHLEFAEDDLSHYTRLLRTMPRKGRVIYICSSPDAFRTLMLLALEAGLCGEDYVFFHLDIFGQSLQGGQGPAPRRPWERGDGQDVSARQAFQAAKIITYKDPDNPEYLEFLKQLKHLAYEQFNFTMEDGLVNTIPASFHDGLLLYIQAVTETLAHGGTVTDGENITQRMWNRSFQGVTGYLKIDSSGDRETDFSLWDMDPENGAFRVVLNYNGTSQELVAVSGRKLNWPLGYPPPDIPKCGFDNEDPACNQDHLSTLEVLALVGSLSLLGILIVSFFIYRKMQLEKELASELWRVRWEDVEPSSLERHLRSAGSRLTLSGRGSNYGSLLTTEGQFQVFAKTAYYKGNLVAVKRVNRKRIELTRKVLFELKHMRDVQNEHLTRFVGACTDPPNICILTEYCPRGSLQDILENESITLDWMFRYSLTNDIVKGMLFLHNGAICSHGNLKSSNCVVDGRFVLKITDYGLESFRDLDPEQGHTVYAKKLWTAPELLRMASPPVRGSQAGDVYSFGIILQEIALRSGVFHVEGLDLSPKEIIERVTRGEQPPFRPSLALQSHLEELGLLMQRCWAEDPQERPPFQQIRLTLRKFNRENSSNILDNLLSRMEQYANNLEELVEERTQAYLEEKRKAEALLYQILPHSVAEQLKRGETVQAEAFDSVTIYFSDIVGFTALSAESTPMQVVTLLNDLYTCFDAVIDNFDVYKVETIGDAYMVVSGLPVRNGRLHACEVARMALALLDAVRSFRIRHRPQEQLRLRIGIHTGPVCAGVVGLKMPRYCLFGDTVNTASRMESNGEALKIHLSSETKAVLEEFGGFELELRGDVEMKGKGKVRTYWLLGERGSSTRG

Potency, inactive:
CC(C)CNC(=O)CC(c1ccc(F)cc1F)c1c[nH]c2ccccc12 (stereo unspecified)
NC(=O)C1CCCN(CC(=O)Nc2nc3ccccc3[nH]2)C1 (stereo unspecified)
COc1ccc2[nH]c3c(c2c1)CCNC31CCN(C(=O)c2cc(C)n(C)n2)CC1
COc1ccc(C(=O)N2CCC3(CC2)NC(=O)N(c2ccc(F)cc2)N3)cc1OC
N#Cc1ccc(CN2CCc3nc(C(=O)N4CCOCC4)oc3CC2)cc1
COc1ccc(-c2[nH]nc3ncc(C(=O)Nc4ccccc4)nc23)c(C)c1
Cc1nn2c(c1-c1ccccc1Oc1ccccc1)N(C(=O)C(C)C)CCC2
Cc1ccc(OCc2nc(C3CCN(C(=O)c4c5c(nc6ccccc46)CCCC5)CC3)no2)cc1
CCCCSc1nc(N)cc(N2CCCC(OCc3cccnc3)C2)n1 (stereo unspecified)
O=C(c1ccnc(-c2nnc3ccc(N4CCOCC4)nn23)c1)N1CCCCC1
O=C1c2cnc(-c3ccc(O)c(F)c3)nc2OCCN1Cc1ccccc1
Cc1cc(C(=O)N2CCC3(CC2)CC(C(=O)N2CCOCC2)N(C)C3)nn1C (stereo unspecified)
O=C(NC[C@H]1O[C@H](Cc2cc(-c3ccccc3)on2)CC[C@@H]1O)C1CCC1
O=C(Cn1nc2n(c1=O)CCCC2)Nc1ccc(Cl)cc1
COc1cccc(C(C(=O)O)N2CCN(c3ccccn3)CC2)c1OC (stereo unspecified)
COc1ccc(C(=O)N[C@H]2C[C@@H](c3nc(-c4ccc(OC)cc4)no3)N(C)C2)cc1
O=C(c1cccc(F)c1)N1CCCC(c2nccn2Cc2cscn2)C1 (stereo unspecified)
O=C(c1ccoc1)N1CCOc2ccc(CN3CCc4ccccc4C3)cc2C1
COc1ccc(NC(=O)N[C@@H]2C=C[C@@H](c3c(C)nn(-c4ccc(C(C)(C)C)cc4)c3C)C2)cc1
O=C(Nc1cccc(Cl)c1)c1cnc2c(c1)N(C(=O)CCc1ccccc1)CCC2
Cn1cc(-c2cc(-c3cccnc3)c3cncn3c2)cn1
Cc1nn(-c2ccc(C(C)C)cc2)c(C)c1[C@@H]1C=C[C@@H](NC(=O)CC2(CC(=O)O)CCCC2)C1
Cc1nn2c(c1-c1ccccc1-c1ccccc1)N(C(=O)CN1CCOCC1)CCC2

Potency, active:
Cc1nn(-c2ccc(C(C)C)cc2)c(C)c1[C@@H]1C=C[C@@H](NC(=S)NCC(C)C)C1 28.2 µM
COc1ccc(-n2nc(C)c([C@@H]3C=C[C@@H](NC(=O)Nc4ccccc4)C3)c2C)cc1 14.1 µM
O=C(Nc1ccccc1)c1nc2c(o1)CCN(Cc1cccc(Cl)c1)CC2 11.2 µM
COc1ccc(C2Cn3nnc(C(=O)N4CCN(C(=O)c5ccc(C)cc5C)CC4)c3CO2)cc1 (stereo unspecified) 14.1 µM
COc1ccc(CNC(=O)c2cccc3c2CCN3C(=O)c2ccc(F)cc2)cc1OC 8.91 µM
Cc1ccc2c(c1)nc1n2[C@@H](CNS(=O)(=O)c2ccccc2)COC1 31.6 µM
COc1ccc(-c2noc(CC3CCN(C(=O)Cc4ccccc4)CC3)n2)cc1 11.2 µM
Cc1noc(C)c1-c1cc(-c2ccccc2Oc2ccccc2)cn2cncc12 28.2 µM
